# From ChEMBL document CHEMBL1961873, “Compounds: GSK PKIS; Assays: Nanosyn kinase panel” (2012)
# Assays:
# [1] = biological target: T1, Serine/threonine-protein kinase Nek9 (Homo sapiens) (UniProt Q8TD19); conditions: at 1 µM;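 further: each value is a mean percent inhibition of NEK9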
# T1 sequence (whole entry): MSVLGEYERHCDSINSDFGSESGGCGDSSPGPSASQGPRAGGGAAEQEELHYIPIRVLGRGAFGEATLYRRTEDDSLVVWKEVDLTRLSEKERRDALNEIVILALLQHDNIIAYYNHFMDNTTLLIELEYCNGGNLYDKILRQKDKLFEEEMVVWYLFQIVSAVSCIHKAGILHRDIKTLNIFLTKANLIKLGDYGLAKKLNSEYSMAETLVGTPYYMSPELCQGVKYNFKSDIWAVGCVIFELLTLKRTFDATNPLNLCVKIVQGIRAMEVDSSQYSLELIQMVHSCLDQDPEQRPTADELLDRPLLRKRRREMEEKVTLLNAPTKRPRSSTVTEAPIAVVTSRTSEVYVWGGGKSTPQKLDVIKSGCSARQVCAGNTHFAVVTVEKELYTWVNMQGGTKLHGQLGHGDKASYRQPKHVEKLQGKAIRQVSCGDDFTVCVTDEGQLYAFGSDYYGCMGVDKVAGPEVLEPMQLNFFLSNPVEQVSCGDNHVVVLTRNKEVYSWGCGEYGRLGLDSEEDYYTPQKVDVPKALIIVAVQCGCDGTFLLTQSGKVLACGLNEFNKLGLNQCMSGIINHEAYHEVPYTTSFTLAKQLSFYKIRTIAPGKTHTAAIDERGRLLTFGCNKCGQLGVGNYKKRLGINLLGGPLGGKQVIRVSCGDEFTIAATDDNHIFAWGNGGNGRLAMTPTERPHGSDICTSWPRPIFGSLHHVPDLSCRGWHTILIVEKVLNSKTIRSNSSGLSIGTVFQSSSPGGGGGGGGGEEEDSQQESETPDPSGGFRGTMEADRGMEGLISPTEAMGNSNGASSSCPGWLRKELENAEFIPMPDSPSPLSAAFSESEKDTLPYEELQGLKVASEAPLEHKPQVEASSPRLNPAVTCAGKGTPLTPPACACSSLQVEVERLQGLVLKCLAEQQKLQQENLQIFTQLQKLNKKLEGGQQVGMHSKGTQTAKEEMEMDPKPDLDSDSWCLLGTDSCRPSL
# [2] = biological target: Serine/threonine-protein kinase PLK1 (Homo sapiens) (UniProt P53350); conditions: at 0.1 µM
# Sequence of Serine/threonine-protein kinase PLK1 (Homo sapiens) (P53350 whole entry): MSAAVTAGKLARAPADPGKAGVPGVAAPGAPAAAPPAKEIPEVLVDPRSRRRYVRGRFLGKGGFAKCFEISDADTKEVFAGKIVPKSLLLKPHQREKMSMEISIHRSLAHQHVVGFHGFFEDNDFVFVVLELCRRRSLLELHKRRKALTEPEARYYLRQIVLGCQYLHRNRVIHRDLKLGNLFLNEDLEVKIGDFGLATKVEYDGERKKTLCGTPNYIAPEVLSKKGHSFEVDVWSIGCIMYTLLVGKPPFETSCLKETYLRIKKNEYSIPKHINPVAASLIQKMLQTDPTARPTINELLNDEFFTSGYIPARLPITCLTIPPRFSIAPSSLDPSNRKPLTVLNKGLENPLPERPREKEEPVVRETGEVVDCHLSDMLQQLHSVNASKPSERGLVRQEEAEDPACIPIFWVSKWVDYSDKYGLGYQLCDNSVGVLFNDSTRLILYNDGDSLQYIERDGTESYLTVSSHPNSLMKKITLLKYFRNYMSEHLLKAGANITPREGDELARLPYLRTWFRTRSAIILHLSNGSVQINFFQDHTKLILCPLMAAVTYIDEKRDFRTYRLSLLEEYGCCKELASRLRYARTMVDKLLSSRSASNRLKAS
# [3] = biological target: Serine/threonine-protein kinase PLK1 (Homo sapiens) (UniProt P53350); conditions: at 1 µM
# [4] = biological target: T2, Dual specificity protein kinase TTK (Homo sapiens) (UniProt P33981); conditions: at 0.1 µM
# T2 sequence (whole entry): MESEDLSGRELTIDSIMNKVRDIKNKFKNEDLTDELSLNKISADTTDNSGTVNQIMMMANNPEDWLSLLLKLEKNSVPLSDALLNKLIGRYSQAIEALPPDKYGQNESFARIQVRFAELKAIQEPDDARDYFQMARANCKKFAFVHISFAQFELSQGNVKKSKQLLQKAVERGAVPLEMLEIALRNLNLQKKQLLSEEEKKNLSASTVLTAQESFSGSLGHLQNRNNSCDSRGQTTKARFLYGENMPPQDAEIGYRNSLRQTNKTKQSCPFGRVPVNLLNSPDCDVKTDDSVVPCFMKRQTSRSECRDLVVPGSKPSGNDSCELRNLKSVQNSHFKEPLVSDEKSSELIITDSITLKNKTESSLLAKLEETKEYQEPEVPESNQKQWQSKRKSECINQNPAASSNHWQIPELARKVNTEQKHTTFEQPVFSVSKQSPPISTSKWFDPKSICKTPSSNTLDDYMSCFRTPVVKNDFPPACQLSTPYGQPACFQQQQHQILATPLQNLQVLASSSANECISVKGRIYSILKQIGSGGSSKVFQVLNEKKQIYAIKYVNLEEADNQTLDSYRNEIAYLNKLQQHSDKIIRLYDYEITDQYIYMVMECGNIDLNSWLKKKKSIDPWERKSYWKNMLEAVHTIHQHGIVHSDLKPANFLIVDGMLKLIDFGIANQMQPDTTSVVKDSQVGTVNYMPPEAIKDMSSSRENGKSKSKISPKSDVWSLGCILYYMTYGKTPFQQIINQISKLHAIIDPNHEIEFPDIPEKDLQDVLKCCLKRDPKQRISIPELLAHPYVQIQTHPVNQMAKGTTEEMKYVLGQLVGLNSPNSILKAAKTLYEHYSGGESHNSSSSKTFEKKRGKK
# [5] = test system: T3, Receptor-type tyrosine-protein kinase FLT3 (Homo sapiens), P36888 [D835Y]; conditions: at 1 µM
# T3 sequence (whole entry): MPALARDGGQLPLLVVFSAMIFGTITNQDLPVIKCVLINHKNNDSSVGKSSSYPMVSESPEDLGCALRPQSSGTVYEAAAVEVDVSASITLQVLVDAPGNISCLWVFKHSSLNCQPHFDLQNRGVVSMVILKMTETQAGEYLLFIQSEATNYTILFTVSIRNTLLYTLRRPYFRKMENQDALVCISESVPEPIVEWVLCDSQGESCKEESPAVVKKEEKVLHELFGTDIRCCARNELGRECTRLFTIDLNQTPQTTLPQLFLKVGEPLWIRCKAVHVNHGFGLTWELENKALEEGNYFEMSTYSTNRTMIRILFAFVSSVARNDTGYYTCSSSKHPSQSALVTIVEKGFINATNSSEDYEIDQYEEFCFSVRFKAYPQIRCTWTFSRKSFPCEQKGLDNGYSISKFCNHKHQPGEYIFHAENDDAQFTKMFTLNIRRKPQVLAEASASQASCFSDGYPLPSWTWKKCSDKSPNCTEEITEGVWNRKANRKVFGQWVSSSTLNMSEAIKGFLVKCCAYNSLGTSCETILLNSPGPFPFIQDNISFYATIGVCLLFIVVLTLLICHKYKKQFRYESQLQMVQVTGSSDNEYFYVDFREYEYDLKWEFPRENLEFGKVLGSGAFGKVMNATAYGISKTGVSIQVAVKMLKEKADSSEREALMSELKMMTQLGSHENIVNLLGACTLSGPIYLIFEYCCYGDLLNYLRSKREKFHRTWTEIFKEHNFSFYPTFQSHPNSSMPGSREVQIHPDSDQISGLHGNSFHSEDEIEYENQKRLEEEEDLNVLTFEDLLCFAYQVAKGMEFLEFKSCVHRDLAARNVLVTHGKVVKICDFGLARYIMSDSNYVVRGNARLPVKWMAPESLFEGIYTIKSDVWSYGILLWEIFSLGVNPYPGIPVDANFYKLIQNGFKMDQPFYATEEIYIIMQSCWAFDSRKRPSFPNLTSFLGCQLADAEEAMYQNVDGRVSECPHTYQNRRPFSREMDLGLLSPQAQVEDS
# [6] = biological target: Vascular endothelial growth factor receptor 3 (Homo sapiens) (UniProt P35916); conditions: at 0.1 µM
# Sequence of Vascular endothelial growth factor receptor 3 (Homo sapiens) (P35916 whole entry): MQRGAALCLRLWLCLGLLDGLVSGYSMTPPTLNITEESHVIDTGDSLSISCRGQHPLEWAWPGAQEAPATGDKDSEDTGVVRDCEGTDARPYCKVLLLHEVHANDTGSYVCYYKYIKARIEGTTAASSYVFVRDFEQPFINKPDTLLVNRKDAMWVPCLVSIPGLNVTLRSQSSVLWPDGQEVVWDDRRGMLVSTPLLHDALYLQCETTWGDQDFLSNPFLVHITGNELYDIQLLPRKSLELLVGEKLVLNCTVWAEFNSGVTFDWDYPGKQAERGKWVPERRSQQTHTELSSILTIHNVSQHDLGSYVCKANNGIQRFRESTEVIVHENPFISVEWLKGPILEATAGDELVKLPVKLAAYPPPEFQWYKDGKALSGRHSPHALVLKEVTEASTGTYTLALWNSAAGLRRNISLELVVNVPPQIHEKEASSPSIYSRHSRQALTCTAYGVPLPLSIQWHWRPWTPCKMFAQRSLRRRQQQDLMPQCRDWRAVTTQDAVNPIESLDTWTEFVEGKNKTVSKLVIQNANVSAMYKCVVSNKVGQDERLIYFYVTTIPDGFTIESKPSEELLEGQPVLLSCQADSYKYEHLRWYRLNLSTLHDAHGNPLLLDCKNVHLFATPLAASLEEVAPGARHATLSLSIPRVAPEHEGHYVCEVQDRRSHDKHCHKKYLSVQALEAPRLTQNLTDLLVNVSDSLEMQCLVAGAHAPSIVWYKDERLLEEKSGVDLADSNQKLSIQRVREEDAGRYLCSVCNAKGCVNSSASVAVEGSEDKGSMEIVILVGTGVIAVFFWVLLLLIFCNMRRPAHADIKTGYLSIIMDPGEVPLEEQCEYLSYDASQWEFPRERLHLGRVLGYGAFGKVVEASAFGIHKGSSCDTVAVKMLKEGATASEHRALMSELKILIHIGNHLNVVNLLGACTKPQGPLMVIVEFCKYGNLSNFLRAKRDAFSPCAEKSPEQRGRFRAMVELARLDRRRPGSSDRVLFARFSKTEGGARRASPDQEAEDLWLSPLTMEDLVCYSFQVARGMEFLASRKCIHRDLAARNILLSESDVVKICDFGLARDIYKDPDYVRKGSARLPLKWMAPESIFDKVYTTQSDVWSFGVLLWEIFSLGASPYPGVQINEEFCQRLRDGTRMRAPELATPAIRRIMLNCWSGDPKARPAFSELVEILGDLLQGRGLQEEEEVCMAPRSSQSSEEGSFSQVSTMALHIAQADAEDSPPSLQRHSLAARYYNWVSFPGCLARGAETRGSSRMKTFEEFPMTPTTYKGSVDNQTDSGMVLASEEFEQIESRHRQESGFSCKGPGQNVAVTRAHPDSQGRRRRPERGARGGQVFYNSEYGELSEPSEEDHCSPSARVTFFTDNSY
# [7] = biological target: Vascular endothelial growth factor receptor 3 (Homo sapiens) (UniProt P35916); conditions: at 1 µM
# [8] = biological target: Macrophage colony-stimulating factor 1 receptor (Homo sapiens) (UniProt P07333); conditions: at 0.1 µM
# Sequence of Macrophage colony-stimulating factor 1 receptor (Homo sapiens) (P07333 whole entry): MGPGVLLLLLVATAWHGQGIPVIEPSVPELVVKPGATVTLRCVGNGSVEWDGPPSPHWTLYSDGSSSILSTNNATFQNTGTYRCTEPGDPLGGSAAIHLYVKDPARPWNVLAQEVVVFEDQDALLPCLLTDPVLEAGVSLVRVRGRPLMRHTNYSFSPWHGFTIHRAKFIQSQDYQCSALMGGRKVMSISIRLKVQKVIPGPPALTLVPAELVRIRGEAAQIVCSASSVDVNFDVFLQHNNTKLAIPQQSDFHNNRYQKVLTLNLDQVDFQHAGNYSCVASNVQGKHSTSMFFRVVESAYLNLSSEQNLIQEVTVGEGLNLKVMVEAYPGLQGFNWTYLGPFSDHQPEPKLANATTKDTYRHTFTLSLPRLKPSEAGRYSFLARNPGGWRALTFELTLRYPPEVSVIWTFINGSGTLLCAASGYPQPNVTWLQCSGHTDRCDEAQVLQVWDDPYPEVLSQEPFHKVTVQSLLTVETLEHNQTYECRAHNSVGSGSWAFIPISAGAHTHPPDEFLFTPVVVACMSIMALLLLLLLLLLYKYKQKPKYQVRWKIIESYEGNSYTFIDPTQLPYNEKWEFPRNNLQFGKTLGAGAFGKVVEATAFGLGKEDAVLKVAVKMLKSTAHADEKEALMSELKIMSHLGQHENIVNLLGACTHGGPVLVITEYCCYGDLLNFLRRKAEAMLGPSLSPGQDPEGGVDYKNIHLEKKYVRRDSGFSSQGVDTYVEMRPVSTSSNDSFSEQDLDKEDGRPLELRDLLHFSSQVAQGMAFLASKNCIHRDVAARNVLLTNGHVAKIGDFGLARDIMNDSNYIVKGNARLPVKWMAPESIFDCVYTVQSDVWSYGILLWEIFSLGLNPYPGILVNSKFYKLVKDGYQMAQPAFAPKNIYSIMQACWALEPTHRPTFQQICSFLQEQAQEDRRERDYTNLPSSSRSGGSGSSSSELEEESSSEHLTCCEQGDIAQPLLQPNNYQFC
# [9] = biological target: Macrophage colony-stimulating factor 1 receptor (Homo sapiens) (UniProt P07333); conditions: at 1 µM
# [10] = biological target: Tyrosine-protein kinase Fyn (Homo sapiens) (UniProt P06241); conditions: at 0.1 µM
# Sequence of Tyrosine-protein kinase Fyn (Homo sapiens) (P06241 2-537 limits assumed): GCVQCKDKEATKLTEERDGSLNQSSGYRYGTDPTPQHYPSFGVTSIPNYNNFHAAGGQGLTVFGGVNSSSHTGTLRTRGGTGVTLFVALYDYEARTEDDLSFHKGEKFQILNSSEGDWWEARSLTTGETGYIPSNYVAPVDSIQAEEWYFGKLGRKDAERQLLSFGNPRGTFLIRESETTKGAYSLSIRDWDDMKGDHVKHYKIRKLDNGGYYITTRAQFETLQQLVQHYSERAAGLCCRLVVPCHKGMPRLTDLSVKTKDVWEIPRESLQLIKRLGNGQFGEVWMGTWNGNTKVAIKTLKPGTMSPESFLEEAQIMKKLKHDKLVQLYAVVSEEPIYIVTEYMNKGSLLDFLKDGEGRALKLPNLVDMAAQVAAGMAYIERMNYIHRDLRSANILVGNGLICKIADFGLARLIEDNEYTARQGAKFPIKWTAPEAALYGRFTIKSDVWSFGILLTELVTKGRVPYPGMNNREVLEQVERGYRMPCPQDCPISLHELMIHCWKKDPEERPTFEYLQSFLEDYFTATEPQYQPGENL
SMILES,inhibition [1] [%],inhibition [2] [%],inhibition [3] [%],inhibition [4] [%],inhibition [5] [%],inhibition [6] [%],inhibition [7] [%],inhibition [8] [%],inhibition [9] [%],inhibition [10] [%]
COc1cccc(-n2ncc3c(N/N=C/c4ccc(C(=O)NCCN(C)C)cc4)ncnc32)c1,1.36,1.5,2.1,3.48,76,12.1,53.5,6.78,37.8,48.6
FC(F)(F)CNc1nccc(-c2cnn3ncccc23)n1,0.64,0.06,0.65,3.92,6,2.05,2.12,-4.71,3.68,0.85
NC(=O)c1ccc2c(-c3ccnc(NCCCO)n3)c(-c3ccc(F)cc3)nn2c1,5.15,3.87,4.03,14,-0.97,2.83,1.06,5.2,8.64,2.14
CC1=C(C(=O)Nc2ccc3[nH]nc(C)c3c2)C(c2ccc(C(F)(F)F)cc2)CC(=O)N1 (stereo not given),-5.55,3.32,0.85,4.14,5.4,5.85,2.72,1.56,2.04,2.88
CCS(=O)(=O)c1ccc(OC)c(Nc2ncc(-c3cccc(F)c3)o2)c1,16.1,7.8,9.98,10.5,60.3,36.4,86.8,33.7,66.7,30.1
Cc1cc(O)cc(C)c1/C=C/c1cncc(C(=O)OC(C)(C)C)c1,2.6,0.53,2.82,6.3,2.14,1.44,1.34,7.66,38.6,8.16
NS(=O)(=O)c1ccc(N/N=C2\C(=O)Nc3cccc(CCc4ccncc4)c32)cc1,-6.07,-0.07,1.59,20.8,64,30.1,47.9,39.9,46.2,2.64
Fc1cccc(COc2ccc(Nc3ncncc3C#Cc3ccccc3)cc2Cl)c1,8.71,3.37,3.17,7.47,-0.95,4.04,0.69,3.32,4.86,1.15
